Experimental data taken from PubChem BioAssay (NCATS).
Results filed as inconclusive are left out. A number with no mark means an inactive call. Activity calls are given as the source filed them. Calls come from the whole dose curve; as a rule, active = well fitted activation curve with a large enough effect; inconclusive = small, poorly fitted or top-dose-only effect; inactive = flat fitted curve, though single readings scatter.

Assay: qHTS for Hypoxia signaling pathway (HIF-1) agonists against the NCATS CANVASS Library (AID 1347375); for activation: 0% is about no effect
Conditions: HRE-bla ME-180 cells, HIF-1 beta-lactamase reporter, 17 h; series mostly up to 38.3 µM; activation: at the top concentration
Description: Natural products and their derivatives continue to be wellsprings of nascent therapeutic potential. However, many laboratories have limited resources for biological evaluation, leaving their previously isolated or synthesized compounds largely or completely untested. To address this issue, the Canvass library of natural products was assembled (https://tripod.nih.gov/canvass), in collaboration with academic and industry researchers, for quantitative high-throughput screening (qHTS) across a diverse set of cell-based and biochemical assays. The pure (>85% purity by liquid chromatography/mass spectrometry [LC/MS]) Canvass library of 346 natural products were submitted by 45 academic laboratories and companies around the world. We collected pure natural products to circumvent deconvolution and structure elucidation due to time and resource limitations. The library was formatted into 1536-well plates and evaluated in 50 qHTS (in an 11-pnt concentration series) bioassays with broad scope of disease-relevant mechanisms. The resulting data set from 50 different assays was then systematically analyzed to identify overall trends and specific natural products with interesting biological activities. Reported herein are the results of each individual qHTS and their corresponding assay protocol. During hypoxic conditions, the cellular responses are regulated in large part through the activation of the heterodimeric transcription factor called hypoxia-inducible factor-1 (HIF-1). The assay used is a beta-lactamase reporter gene under control of the hypoxia responsive element (HRE) that has been stably integrated into ME-180 cells. This assay identifies inducers of the HIF-1-signaling pathway. The cytotoxicity of the compound library against HRE-bla ME-180 cell line was tested in parallel by measuring cell viability using CellTiter-Glo assay (Promega, Madison, WI) in the same assay wells. The compounds were also tested for auto fluorescence that may interfere with the biological target readout resulting in potential false positives and/or negatives. National Center for Advancing Translational Sciences (NCATS), Rockville, MD National Institute of Health (NIH), Bethesda, Maryland
HIF-1 agonist assay protocol: HRE-bla ME-180 cells were dispensed at 2,000 cells per well in 6 uL of assay medium containing 0.5% dialyzed FBS into black wall/clear-bottom 1536-well plates using a Multidrop Combi (Thermo Scientific, Waltham, MA) dispenser. After the assay plates were incubated at 37C and 5% CO2 for 5 hrs, 23 nL of compounds dissolved in DMSO, positive controls or DMSO only was transferred to each well of the assay plate using a Pintool station (Kalypsys, San Diego, CA). The assay plates were incubated at 37C and 5% CO2 for 17 hrs. One uL of LiveBLAzerTM B/G FRET substrate (CCF4-AM) (Life Technologies) was added to each well using a Flying Reagent Dispenser (Aurora Discovery, San Diego, CA). After 2 hr incubation at room temperature, fluorescence intensity (405 nm excitation, 460 nm and 530 nm emissions) was measured using an Envision plate reader (PerkinElmer, Shelton, CT). To assess cell viability (and for data normalization), 4uL of CellTiter-Glo (Promega) was added to the assay plate using the BioRAPTR dispenser and incubated at room temperature for 30 min. Luminescence signal was obtained using the ViewLux microplate reader (PerkinElmer) using a clear emission mirror, and a 15 sec exposure time, 1x binning settings.
Potency is the fitted concentration of half-maximal effect.

| SMILES | activation | Potency |
| --- | --- | --- |
| COc1ccc2c(c1)[nH]c1c(C)nccc12 | 5.14% [at 76 µM] | – |
| COc1ccc2c3c([nH]c2c1)C(C)=NCC3 | – | 13.3 µM (active) |
| CO[C@H](c1ccccc1)[C@H]1NC(=O)C(C)NC(=O)C(C[C@@H](C)CO)N(C)C(=O)[C@@H](C(O)c2cn(C(C)(C)C3CO3)c3ccccc23)NC(=O)C(C(C)C=C(C)C)NC(=O)C(CC(C)C)N(C)C(=O)C(C(C)C)NC1=O (some centres not stated) | -3.65% [at 22.9 µM] | – |
| CNCCc1ccc(O)cc1 | -0.279% | – |
| CC1=CC2CC[C@@H]3[C@@H](C)C[C@H](C)[C@@H](C1)N23 (some centres not stated) | 4.7% | – |
| CN1C(=O)[C@]23CC4C(C)(C)[C@@]5(C[C@@]41CN2CC[C@@]3(C)O)C(=O)Nc1c5ccc2c1OC=CC(C)(C)O2 (some centres not stated) | -2.26% | – |
| CO[C@@H](/C=C/CC/C=C/C(=O)O)[C@@H](O)[C@H](C)/C=C(\C)[C@@H](O)[C@H](C)C(=O)CCCC1CC(=O)NC(=O)C1 | 1.49% | – |
| CNCCc1ccccc1 | -1.59% | – |
| C[C@@H]1CC[C@@H](c2ccoc2)N2C[C@@]3(CC[C@@H]12)CS[C@@]1(CC[C@H]2[C@H](C)CC[C@@H](c4ccoc4)N2[C@@H]1O)C3 | – | 8.38 µM (active) |
| C/C=C1/CN2CC[C@]34C(=Nc5ccccc53)[C@@H]2C[C@@H]1[C@H]4C(=O)OC | -0.729% [at 76 µM] | – |
| C[C@]12CC(O)C3[C@@H](CCC4C[C@@H](O)CC[C@@]43CO)[C@@]1(O)CCC2C1=CC(=O)OC1 (some centres not stated) | -1.23% | – |
| CNCCc1c[nH]c2ccccc12 | -1.21% | – |
| CCC[C@H]1CC[C@H]2[C@H](C)CCC[C@H]2N1 | 2.84% | – |
| COc1ccc(C23Oc4cc(OC)cc(OC)c4[C@](O)([C@H](c4ccccc4)C2C(=O)NCCCCNC(=O)c2ccccc2)[C@@H]3O)cc1 (some centres not stated) | 3.09% | – |
| C=C1[C@@H](C)[C@H]2[C@H](Cc3ccccc3)NC(=O)[C@]23OC(=O)/C=C/[C@H](O)CCC[C@@H](C)C/C=C/[C@H]3[C@@H]1O | -2.16% | – |
| CC[C@@H]1CN2CC[C@@]3(O)C(=Nc4cccc(OC)c43)[C@@H]2C[C@@H]1/C(=C\OC)C(=O)OC | 2.09% | – |
| CC[N@@+]1([O-])C[C@]2(C)CC[C@@H](O)[C@@]34C5C[C@H]6CC[C@@]5(C(C[C@H]23)C41)[C@H](O)[C@@]6(O)CO (some centres not stated) | 1.8% | – |
| NCCc1ccccc1 | -1.52% | – |
| CCN1C[C@]2(C)CC[C@@H](O)[C@]34C1[C@H](C[C@H]23)C12CCC(CC14)[C@](O)(CO)[C@H]2O (some centres not stated) | 0.688% | – |
| COC(=O)C1=C2Nc3ccccc3[C@@]23CCN2CC(C(C)=O)C1C[C@H]23 (some centres not stated) | 1.81% | – |
| CCCC[C@@H]1CC[C@H]2CCCC(CCC)N12 (some centres not stated) | 4.6% | – |
| CC=C1CN(C=O)[C@H]2C[C@@H]1[C@@H](C(=O)OC)[C@@]13CCOC21Nc1ccccc13 (some centres not stated) | -0.981% | – |
| CCCCC[C@@H]1OC(=O)[C@@H](C)N(C)C(=O)[C@H](CCCCC)OC(=O)C(C)N(C)C(=O)[C@H](CCCCC)OC(=O)[C@@H](C)N(C)C(=O)[C@H](CCCCC)OC(=O)C(C)N(C)C1=O (some centres not stated) | 2.05% | – |
| CCN1C[C@]2(C)CC[C@H](O)[C@]34C1C(C[C@H]23)[C@@]12CC[C@H](CC14)[C@](O)(COC(=O)c1ccc(OC)c(OC)c1)[C@H]2O (some centres not stated) | 1.74% | – |
| CC(=O)N[C@H]1CCN2CCC[C@H]12 | -1.44% [at 85.4 µM] | – |
| CO[C@@H](/C=C/CC/C=C/C(=O)O)[C@@H](O)[C@H](C)[C@@H](O)/C(C)=C/[C@H](C)C(=O)CCCC1CC(=O)NC(=O)C1 | 4.51% | – |
| CCC(=O)CCCCC[C@@H]1NC(=O)[C@H]2CCCCN2C(=O)[C@H]([C@@H](C)CC)NC(=O)[C@H](Cc2cn(OC)c3ccccc23)NC1=O | -4.33% | – |
